In the library only some 2.4% were active in any assay of this set; here they are far more common.
ANO1 activ: activates or potentiates the mouse TMEM16A chloride channel; Q8BHY3; HEK293 TMEM16A/YFP-H148Q/I152L, iodide quench fluorescence; stronger effect = lower value; B-score at 10 µM; actives 0.3% (n = 340,000);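 active = fluorescence-ratio B-score plate-corrected deviation score at least 3 library SD below zero, with starting fluorescence score within 5 deviations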;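 also: channel opened by trigger with iodide after compound preincubation; score built on the fluorescence ratio of max minus min over baseline; more negative score means more quench and so TMEM16A activation or potentiation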
TMEM16A inh: inhibitors of mouse TMEM16A calcium-activated chloride channel; Q8BHY3; HEK293 TMEM16A/YFP iodide influx fluorescence, ionomycin; normalized B-score (activity score, 25-100; higher = stronger inhibition) at 10 µM; actives 1.2% (n = 310,000);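 active = ratio plate-corrected score three or more library SD toward inhibition, starting fluorescence score within five deviations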;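 also: score derived from kinetic fluorescence span divided by baseline fluorescence per well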
CHT block: human CHT choline transport inhibition; Q9GZV3; CHT-expressing cells, membrane potential dye, choline response; stronger effect = lower value; B-score at 10 µM; actives 0.86% (n = 310,000);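 active = B-score over 3 SD under the library average, and starting fluorescence ratio not unusually high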;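 also: choline stimulus applied at its EC90 after an EC20 pre-addition; B-score computed on integrated fluorescence ratio after choline addition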
CHT allo act: allosterically activates the human high affinity choline transporter; Q9GZV3; CHT-expressing cells, membrane potential dye, choline EC20; stronger effect = higher value; LV-AA mutant CHT in HEK293 cells; B-score at 10 µM; actives 0.49% (n = 310,000); AID 488977;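 active = initial fluorescence not abnormally high and integrated response B-score, plate-corrected, over 3 SD above library mean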
CHT block conf: human CHT inhibition, confirmatory screen. shares compounds with CHT block. CHT-expressing cells, choline membrane potential dye; LV-to-AA substituted CHT, HEK293 cells. CHT activity remaining % of control (stronger effect = lower value), % at 10 µM. actives 70% (n = 2,400);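 active = choline transporter activity left, mean of duplicates at 10 µM, below buffer-only control mean minus 3 SD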;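 also: depolarization triggered by choline at its EC90 following an EC20 pre-addition; 0% = hemicholinium-3 full block and 100% = buffer-only control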
HEK293 MPD ctr: CHT inhibitor counter-screen hit in parental HEK293 cells; actives 4% (n = 2,400); membrane potential ratio readout (active if shifted either direction beyond buffer ±3SD; no single direction) at 10 µM; shares compounds with CHT block; membrane potential dye, choline response; active = decrease or increase beyond buffer ±3SD;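 also: parental cells lack the transporter so any hit is non-specific; ratio is peak minus trough fluorescence over baseline after EC90 choline challenge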
Active calls of the source: *; i = inactive; x = no result shown.

SMILES	ANO1 activ	TMEM16A inh	CHT block	CHT allo act	CHT block conf	HEK293 MPD ctr
CC(CNC(=O)CN1C(=O)NC2(CCCCC2C)C1=O)c1ccccc1 (stereo not given)	i	x	x	x	x	x
CCCCCn1c(CN2CCCCC2C)nc2c1c(=O)n(C)c(=O)n2C (stereo not given)	i	i	-5*	i	45%*	i
CN(CC(=O)NCc1ccc(F)cc1)S(=O)(=O)c1ccc2c(c1)n(C)c(=O)c(=O)n2C	i	i	i	i	x	x
O=C(CSc1n[nH]c(=O)n1Cc1ccco1)Nc1ccccc1	i	i	i	i	x	x
c1cn(C23CC4CC(CC(C4)C2)C3)cn1	i	i	-14*	i	-3.7%*	i
COc1ccc(N2CCN(c3cc(C)nc4ccc(OC)cc34)CC2)cc1	i	i	i	i	x	x
COCCN(Cc1ccccc1)C(=O)c1ccc(C(=O)c2ccccc2)cc1	i	x	x	x	x	x
C=Cn1cc[n+](CC(=O)c2ccc(-c3ccccc3)cc2)c1	i	i	-6.7*	i	60%*	i
CC[C@H](CO)Nc1nc(Nc2cccc(Cl)c2)c2ncn(C(C)C)c2n1	i	i	-9*	i	48%*	i
O=C(O)c1ccc(/C=C2\SC(=S)N(NC(=O)c3ccccc3[N+](=O)[O-])C2=O)cc1	i	i	i	i	x	x
Cc1ccccc1NC(=S)NNC(=O)c1ccncc1	i	i	-6.1*	i	61%*	i
O=C(NCCn1cccn1)c1ccc(OC2CCN(C(=O)C3CC3)CC2)cc1	i	i	-11*	i	i	i
O=C(Nc1ccccc1)c1ccc(=O)n(Cc2ccc(F)c(F)c2)c1	i	i	-6.4*	i	i	i
Cc1c(Cc2ccccc2)c(=O)oc2cc(O)ccc12	i	i	-6.5*	i	i	i
CCc1cccc(C)c1NC(=O)CSc1ncn[nH]1	i	i	i	i	x	x
COCCCNC(=O)Cc1c(C)c2c(cc(C)c3c(C)c(C)oc32)oc1=O	i	x	x	x	x	x
CCOC(=O)c1c(C)n(C)c2ccc(OCC(O)CN3CCN(C)CC3)cc12 (stereo not given)	i	i	i	i	x	x
O=C(NCc1nc(-c2ccccc2)cs1)c1ccccc1	i	i	-6.5*	i	71%*	i
COc1ccc(C(=O)C[n+]2cccc(C)c2)cc1	i	i	-8.5*	i	6.4%*	i
O=C(NC1CCCC1)C(Cc1ccccc1)n1cccc1 (stereo not given)	i	i	i	i	x	x
CCc1ccc(Nc2n[n+](-c3ccccc3)c(-c3cccc(C)c3)s2)cc1	i	i	-15*	i	49%*	2.6*
COC(=O)c1cccc(C(=O)Oc2cccc(Br)c2)n1	i	i	i	i	x	x
C=CCn1c(SCC(=O)c2ccc(OC)cc2)nnc1-c1ccc2c(c1)OCO2	i	i	-15*	i	i	i
O=C(NNc1nc(-c2ccccc2)cs1)c1ccc(F)cc1	i	i	-5.2*	i	71%*	i
O=C(C1CCCN(c2ncnc3c2nc2n3CCCCC2)C1)N1CCN(c2ccccc2F)CC1 (stereo not given)	i	i	-8.9*	i	-11%*	i
SMILES	ANO1 activ	TMEM16A inh	CHT block	CHT allo act	CHT block conf	HEK293 MPD ctr
COc1cccc(OCc2cc(C(=O)NCCN3CCCCC3CO)no2)c1 (stereo not given)	i	i	i	i	x	x
Cc1ccccc1C(=O)NNC(=S)NC(=O)c1ccccc1	i	i	-8.4*	i	47%*	i
Cc1ccc(S(=O)(=O)NC2CCCC(C(=O)O)C2)cc1 (stereo not given)	i	i	i	i	x	x
Nc1ncnc2c1ncn2[C@@H]1O[C@H](CO)[C@@H](O)[C@@H]1O	i	i	i	i	x	x
COc1ccc(CN2CCN(CCC(C)C)C(CCO)C2)cc1Cn1cccn1 (stereo not given)	i	i	i	i	x	x
Cn1c(C(=O)O)c(CC(=O)Nc2ccc(F)cc2F)c2ccccc21	i	i	i	i	x	x
Cc1oc2ccc(OCc3ccc(Br)cc3)cc2c1C(=O)O	i	i	i	i	x	x
O=C(O)CSCC(=O)N1CCN(Cc2ccc3c(c2)OCO3)CC1	i	i	i	i	x	x
Cc1cc(=O)oc2cc(OCCSCCN3CCCC3)ccc12	i	i	i	i	x	x
S=c1nc(-c2ccco2)[nH][nH]1	i	i	-5.4*	i	48%*	i
CCOc1cccc(C=NCCc2ccc(OC)c(OC)c2)c1O	i	i	i	i	x	x
COc1cccc(C2c3c(C)nn(-c4ccc([N+](=O)[O-])cc4)c3N=C3C(=O)Nc4ccccc4N32)c1 (stereo not given)	i	i	i	i	x	x
O=C(Cn1nc(-c2ccccc2)ccc1=O)NCc1ccc(F)cc1	i	i	-6.3*	i	49%*	i
O=C(O)Cn1c(=O)c2cccn2c2ccccc21	i	i	i	i	x	x
CN(/N=C/c1ccc([N+](=O)[O-])o1)c1ccccc1	i	i	-5.7*	i	50%*	i
O=C1CN(C(=O)NCC(=O)N[C@@H](Cc2ccccc2)C(=O)O)c2ccccc2N1	i	i	i	i	x	x
Fc1ccccc1NC(=S)NNc1ncc(C(F)(F)F)cc1Cl	i	100*	-8.1*	i	60%*	i
O=C(CCS(=O)(=O)c1ccc(Cl)cc1)NCCC1=CCCCC1	i	i	i	i	x	x
CC(C)CCSc1cc(NCCO)c([N+](=O)[O-])c2nonc12	i	i	-5.8*	i	i	i
Cc1ccc(S(=O)(=O)N2CCOCC2)cc1NC(=O)CN1C(=O)NC2(CCCC2)C1=O	i	x	x	x	x	x
CC1=NN(C(=O)c2ccc(Cn3nc(C)c(Br)c3C)cc2)C(O)(C(F)(F)F)C1 (stereo not given)	i	i	-8.1*	i	26%*	i
COc1cc(N(C)C)c(NC(C)=O)cc1C(=O)O	i	i	i	i	x	x
O=C(NC(=S)NNC(=O)[C@H]1C[C@@H]1c1ccccc1)c1cccc(F)c1	i	100*	-7.8*	i	49%*	i
